Reference: the supplement of paper PMC9694430
Structures can show the parent of a compound that is named as a salt.

How the values were obtained:
Assay in all cases: thermal shift delta Tm vs DMSO control; higher = stronger stabilization (binding)
Settings in all cases: 12.5 µM; protein concentration 2 µM
LOC_OS01G57100-cb003 = tested on: LOC_OS01G57100-cb003
Outline: (§1)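 Heating from 25°C to 95°C at 0.05°C/s, fluorescence was recorded for 19.5 μl wells of 2 μM E. coli-expressed, purified rice kinase domain in 100 mM potassium phosphate pH 7.5, 150 mM NaCl, 10% glycerol and 5 × SYPRO Orange with compound in DMSO. Boltzmann fits gave melting temperatures for this differential scanning fluorimetry assay. The shift reported is the mean of three replicates against the DMSO-only protein.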

LOC_OS01G60330-cb001 = tested on: LOC_OS01G60330-cb001
Outline: as §1

LOC_OS01G60700-cb002 = tested on: LOC_OS01G60700-cb002
Outline: as §1

LOC_OS01G63280-cb003 = tested on: LOC_OS01G63280-cb003
Outline: as §1

LOC_OS01G67340-cb003 = tested on: LOC_OS01G67340-cb003
Outline: as §1

LOC_OS01G70970-cb002 = tested on: LOC_OS01G70970-cb002
Outline: as §1

LOC_OS02G07810-cb001 = tested on: LOC_OS02G07810-cb001
Outline: as §1

LOC_OS02G08530-cb003 = tested on: LOC_OS02G08530-cb003
Outline: as §1

LOC_OS02G14120-cb001 = tested on: LOC_OS02G14120-cb001
Outline: as §1

LOC_OS02G17970-cb001 = tested on: LOC_OS02G17970-cb001
Outline: as §1

LOC_OS02G45750-cb003 = tested on: LOC_OS02G45750-cb003
Outline: as §1

LOC_OS02G54510-cb004 = tested on: LOC_OS02G54510-cb004
Outline: as §1

LOC_OS03G04050-cb001 = tested on: LOC_OS03G04050-cb001
Outline: as §1

LOC_OS03G12390-cb001 = tested on: LOC_OS03G12390-cb001
Outline: as §1

LOC_OS03G27990-cb004 = tested on: LOC_OS03G27990-cb004
Outline: as §1

LOC_OS03G50450-cb001 = tested on: LOC_OS03G50450-cb001
Outline: as §1

LOC_OS03G50810-cb003 = tested on: LOC_OS03G50810-cb003
Outline: as §1

LOC_OS04G35114-cb001 = tested on: LOC_OS04G35114-cb001
Outline: as §1

LOC_OS04G38480-cb003 = tested on: T1, LOC_OS04G38480-cb003
T1 sequence (whole entry): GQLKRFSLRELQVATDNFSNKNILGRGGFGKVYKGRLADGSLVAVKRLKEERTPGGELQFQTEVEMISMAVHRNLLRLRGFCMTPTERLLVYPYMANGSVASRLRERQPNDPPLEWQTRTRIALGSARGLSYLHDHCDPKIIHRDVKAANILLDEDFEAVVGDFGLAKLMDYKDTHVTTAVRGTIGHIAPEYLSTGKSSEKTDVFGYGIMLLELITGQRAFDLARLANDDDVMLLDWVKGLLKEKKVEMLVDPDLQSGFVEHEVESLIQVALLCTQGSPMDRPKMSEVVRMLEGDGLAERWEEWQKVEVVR
Outline: as §1

LOC_OS04G41100-cb001 = tested on: T2, LOC_OS04G41100-cb001
T2 sequence (whole entry): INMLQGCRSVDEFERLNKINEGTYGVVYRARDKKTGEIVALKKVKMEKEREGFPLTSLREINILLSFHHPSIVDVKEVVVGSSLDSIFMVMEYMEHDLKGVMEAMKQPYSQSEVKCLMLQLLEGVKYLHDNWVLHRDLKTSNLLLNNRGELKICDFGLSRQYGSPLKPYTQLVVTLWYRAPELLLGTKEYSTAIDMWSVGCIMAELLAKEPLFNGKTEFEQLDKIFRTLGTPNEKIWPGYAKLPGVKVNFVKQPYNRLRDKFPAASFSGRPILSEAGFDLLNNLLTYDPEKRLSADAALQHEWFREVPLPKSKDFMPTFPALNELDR
Outline: as §1
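Note: purified Escherichia coli-expressed rice kinase domain construct.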

Row | SMILES | thermal shift delta Tm (LOC_OS01G57100-cb003) [°C] | thermal shift delta Tm (LOC_OS01G60330-cb001) [°C] | thermal shift delta Tm (LOC_OS01G60700-cb002) [°C] | thermal shift delta Tm (LOC_OS01G63280-cb003) [°C] | thermal shift delta Tm (LOC_OS01G67340-cb003) [°C] | thermal shift delta Tm (LOC_OS01G70970-cb002) [°C] | thermal shift delta Tm (LOC_OS02G07810-cb001) [°C] | thermal shift delta Tm (LOC_OS02G08530-cb003) [°C] | thermal shift delta Tm (LOC_OS02G14120-cb001) [°C] | thermal shift delta Tm (LOC_OS02G17970-cb001) [°C] | thermal shift delta Tm (LOC_OS02G45750-cb003) [°C] | thermal shift delta Tm (LOC_OS02G54510-cb004) [°C] | thermal shift delta Tm (LOC_OS03G04050-cb001) [°C] | thermal shift delta Tm (LOC_OS03G12390-cb001) [°C] | thermal shift delta Tm (LOC_OS03G27990-cb004) [°C] | thermal shift delta Tm (LOC_OS03G50450-cb001) [°C] | thermal shift delta Tm (LOC_OS03G50810-cb003) [°C] | thermal shift delta Tm (LOC_OS04G35114-cb001) [°C] | thermal shift delta Tm (LOC_OS04G38480-cb003) [°C] | thermal shift delta Tm (LOC_OS04G41100-cb001) [°C]
1 | COc1cc(Nc2ncc(F)c(Nc3ccc4c(n3)N(COP(=O)(O)O)C(=O)C(C)(C)O4)n2)cc(OC)c1OC [Fostamatinib (R788)] | 4.42 | 6.53 | 0.92 | 0.09 | 1.18 | 3.04 | 0.54 | 3.76 | 11 | 0.23 | 4.51 | 2.89 | 0.44 | 7.17 | 2.16 | 10.5 | 3.97 | 3.46 | 4.1 | 0.47
2 | CC1(COc2ccc3c(c2)ncn3-c2ccc3cccc(N4CCC(N)CC4)c3n2)COC1 | 1.84 | 0.86 | 0.41 | 0.93 | 3.44 | 7.9 | 0.2 | 3.47 | 11.5 | 0.58 | 16.4 | 0.52 | 0.13 | 1.74 | 7.81 | 0.06 | 8.62 | 9.74 | 3.29 | 0.23
3 | O=C(NOC[C@H](O)CO)c1ccc(F)c(F)c1Nc1ccc(I)cc1F | 0.81 | 1.22 | 1.23 | 0.57 | 0.04 | 0.46 | 1.39 | 1.15 | 1.04 | 0.52 | 0.77 | 0.16 | 0.43 | 0.47 | 0.21 | 0.26 | 0.28 | -0.05 | 0.76 | 0.78
4 | N=C(N)NC(=N)NCCc1ccccc1 [Phenformin HCl] | 2.51 | 0.5 | 0.54 | 0.18 | -0.23 | 0.29 | 0.75 | -0.63 | 1.22 | 0.39 | 0.17 | -0.29 | 0.17 | -0.23 | 0.15 | 0.26 | 0.78 | -0.12 | 0.97 | -0.08
5 | CO[C@H]1C[C@@H]2CC[C@@H](C)[C@@](O)(O2)C(=O)C(=O)N2CCCC[C@H]2C(=O)O[C@H]([C@H](C)C[C@@H]2CC[C@@H](OC(=O)C(C)(CO)CO)[C@H](OC)C2)CC(=O)[C@H](C)/C=C(\C)[C@@H](O)[C@@H](OC)C(=O)[C@H](C)C[C@H](C)/C=C/C=C/C=C/1C | 1.06 | 1.91 | 0.66 | 0.23 | -0.48 | 0.3 | 0.33 | 0.57 | 0.93 | 0.36 | 0.69 | -0.04 | 0.5 | -0.26 | 0.07 | 0.44 | -0.05 | -0.13 | 1.42 | 0.7
6 | CC(C)NC[C@@H](C(=O)N1CCN(c2ncnc3c2[C@H](C)C[C@H]3O)CC1)c1ccc(Cl)cc1 [Ipatasertib (GDC-0068)] | 0.44 | 0.84 | 1.12 | 0.25 | 0.25 | 0.4 | 0.82 | 0.31 | -0.01 | 0.06 | 0.72 | 0.15 | 0.65 | -0.37 | 0.47 | 1.15 | 0.45 | 0.7 | 1.01 | 0.07
